# Values joined by “and” are separate entries in the source; they are usually repeats but may differ in a detail not shown here. Equal values may be shown once. Some structures have more than one record in an assay (separate samples or runs), and their calls can disagree. Active and inactive are the calls of the source.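 The calls were made as follows, unless noted: active = thallium flux through the channel raised or lowered by more than 3 SD from vehicle-only wells, actives on both sides; inactive = the rest.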
# Key:
# [1] = test system: Hepatitis C virus NS3 helicase; test: HCV NS3 helicase inhibitors, primary screen, biochemical, fluorescence polarization, NIH Clinical Collection (AID 743270; call rule not given here); details: NS3 helicase binding to Cy5-dT15 DNA, stronger effect = higher value, concentration not given here
# [2] = target: Single-stranded DNA-binding protein (Escherichia coli (strain K12)) (UniProt P0AGE0); test: E. coli SSB displacement from DNA, counter-screen for HCV NS3 helicase inhibitor project, biochemical, fluorescence polarization, NIH Clinical Collection (AID 743271; in the data active = inhibition above about 28%); details: stronger effect = higher value, concentration not given here
# [3] = fluorescence interference in NS3h assay format, artefact control for HCV NS3 helicase inhibitor project, biochemical, NIH Clinical Collection (AID 743272; call rule not given here;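 also: HCV NS3 helicase with a Cy5 labelled single stranded DNA probe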); details: fluorescence interference counterscreen, stronger effect = lower value
# [4] = stimulators of nuclear beta-catenin in C2C12, primary screen, imaging, WNT3A-conditioned medium, mouse C2C12, NPC library (AID 1117326; in the data active = nuclear beta-catenin stimulation mostly above about 4.2%, no sharp cut-off; inactive = mostly below about 10%); details: stronger effect = higher value
# [5] = stimulators of insulin release from INS-1E, primary screen, cell-based, 5 mM glucose, NPC library (AID 1117329;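 active = compound raises insulin release from rat beta cells at 5 mM glucose, no numeric limit stated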); details: rat INS-1E insulin secretion, at 10 µM, stronger effect = higher value
# [6] = growth inhibition of GSK3B-pretreated HCT116 cells – cell-based, CellTiter-Glo, 0.2 to 20 µM (AID 1117336;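 active = compounds lowering colon cancer cell viability after pretreatment blocking the GSK3B kinase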); details: HCT116 viability after GSK3B inhibitor, at 20 µM, stronger effect = higher value
# [7] = inhibition of endothelial tube formation, primary screen, imaging, VEGF stimulated, CD31 staining, tube area, NPC library (AID 1117340;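 active = compound that reduces growth-factor-driven endothelial tube area in a mixed cell culture, no cutoff stated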); details: VEGF-stimulated ADSC/ECFC co-culture, at 10 µM, stronger effect = higher value
# [8] = glucagon-like peptide 1 release enhancers, primary assay, NCI-H716 cell line, NPC library (AID 1117341;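 active = compound raises GLP1 secretion from the human gut endocrine cells, with no numeric limit stated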); details: NCI-H716 cells, at 10 µM, stronger effect = higher value
# [9] = HCT116 colon cancer cell growth inhibition, primary screen, CellTiter-Glo luminescence, NPC library (AID 1117342;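 active = compounds that lower survival of HCT116 colon cancer cells in the luminescence readout, no numeric limit stated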); details: at 20 µM (top of the series)
# [10] = CellTiter-Glo luminescent readout of SW480 viability loss, NPC library primary (AID 1117343;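 active = compounds that lower viability of the colon cancer cells in the luminescence readout, with no numeric limit stated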); details: CellTiter-Glo luminescence; at 20 µM (top of the series)
# [11] = decreased DLD-1 cellular survival, CellTiter-Glo luminescent readout, NPC compound collection, primary HTS (AID 1117346;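 active = compounds that lower survival of DLD-1 colon cancer cells in the luminescence readout, no cutoff given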); details: DLD-1 viability, CellTiter-Glo luminescence; at 20 µM (top of the series)
# [12] = target: 6-phosphogluconate dehydrogenase, decarboxylating (Homo sapiens) (UniProt P52209); test: 6PGD enzyme inhibitors, primary screen, biochemical, human, recombinant enzyme, NADPH absorbance (AID 1159550;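 active = at least 20% inhibition of 6-phosphogluconate dehydrogenase activity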); details: recombinant 6PGD, NADPH absorbance 341 nm; at 10 µM; stronger effect = higher value
# [13] = differential killing of epithelial or mesenchymal cells, primary screen, imaging, PC-3E GFP, TEM4-18 mCherry, co-culture (AID 1345086;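 active = compounds killing one labelled cell type while sparing the other, by normalised counts and ratio limits, not self-fluorescent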;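 also: cells exposed to compound for 72 h before imaging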;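 as to red/green cell ratio (normalised): normalised mesenchymal count divided by normalised epithelial count so high means epithelial killing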); details: imaging cell counts, at 1 µM
# [14] = sensitizers of A549 cells to miR-34 induction, primary screen, imaging, A549 dox-inducible miR-34, nuclei and caspase counts (AID 1347080;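 active = compounds whose cell count with miR-34 switched on is under 0.7 times the count with it off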); details: A549 miR-34 inducible, Hoechst nuclei count, 48 h
# [15] = survival rescue of mitochondrial mutant cells in low glucose, primary screen, MELAS cybrids, Rieske KO mouse fibroblasts, CellTiter-Glo (AID 1508586;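 active = mean z-score across replicates of 1.96 or higher in either the MELAS or the Rieske mutant cell line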;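 also: z relative to plate mean and SD of compound and empty wells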)
# [16] = target: NAD(+) hydrolase SARM1 (Homo sapiens) (UniProt Q6SZW1); test: SARM1 TIR NADase inhibitors, cell lysate, NAD-Glo luminescence (AID 1508614;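 active = compound whose remaining NAD level is above about 45 nM, limit read from the data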;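 also: higher remaining NAD means stronger inhibition of SARM1 NADase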); details: SAM-TIR HEK293T lysate NADase, at 1 µM, stronger effect = higher value
# [17] = target: Mitogen-activated protein kinase 7 (Homo sapiens) (UniProt Q13164); test: ERK5 transactivation activators in reporter cells, primary screen, cell-based, HTS (AID 1508626;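 active = luciferase signal above three times the same-plate solvent-only control wells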;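 also: luciferase driven by Gal4-ERK5 fusion binding five Gal4 sites before minimal TATA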); details: HeLa Gal4-ERK5 transactivation, 18 h, at 5 µM, stronger effect = higher value
# F380Y = test: modulators of BK channel variants, profiling panel, selectivity assay, cell-based, U2OS BacMam, thallium flux, beta subunits (AID 1259406); details: at 30 µM;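 also: initial slope of Thallos dye fluorescence rise after thallium is added; log ratio against the mean of 0.3% DMSO vehicle wells on the same plate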
# F380Y/beta2Delta = test: as above; details: at 30 µM
# [18] = target: Calcium-activated potassium channel subunit alpha-1 (Homo sapiens) + Leucine-rich repeat-containing protein 26 (Homo sapiens) (UniProt Q12791+Q2I0M4); test: as above; details: F380Y/Slo1WT/gamma1, at 30 µM
# [19] = stronger effect = lower value, cell number ratio, induced over uninduced
# [20] = measured here: relative caspase fold change +Dox/-Dox
# [21] = measured here: total cells with miR-34 induction, stronger effect = lower value
# [22] = measured here: total cells without miR-34 induction
# [23] = MELAS cybrid survival, CellTiter-Glo 48 h, stronger effect = higher value
# [24] = Rieske KO mouse fibroblast survival, CellTiter-Glo 72 h
# Chain of 6-phosphogluconate dehydrogenase, decarboxylating (Homo sapiens) (P52209 whole entry, looked up): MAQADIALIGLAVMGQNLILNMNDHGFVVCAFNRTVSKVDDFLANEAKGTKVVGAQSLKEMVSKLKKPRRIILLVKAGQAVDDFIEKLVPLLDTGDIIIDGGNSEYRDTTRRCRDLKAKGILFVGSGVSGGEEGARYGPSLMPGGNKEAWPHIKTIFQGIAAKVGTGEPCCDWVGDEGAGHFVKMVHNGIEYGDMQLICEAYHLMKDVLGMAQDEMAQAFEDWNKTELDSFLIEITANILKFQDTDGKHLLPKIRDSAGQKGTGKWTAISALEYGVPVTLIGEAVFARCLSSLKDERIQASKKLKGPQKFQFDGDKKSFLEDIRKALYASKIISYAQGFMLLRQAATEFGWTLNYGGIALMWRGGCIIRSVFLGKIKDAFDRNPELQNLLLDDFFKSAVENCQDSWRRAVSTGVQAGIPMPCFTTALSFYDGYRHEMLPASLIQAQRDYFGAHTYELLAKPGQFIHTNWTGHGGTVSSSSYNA
# Chain of NAD(+) hydrolase SARM1 (Homo sapiens) (Q6SZW1 whole entry, looked up, the tested form may be a part): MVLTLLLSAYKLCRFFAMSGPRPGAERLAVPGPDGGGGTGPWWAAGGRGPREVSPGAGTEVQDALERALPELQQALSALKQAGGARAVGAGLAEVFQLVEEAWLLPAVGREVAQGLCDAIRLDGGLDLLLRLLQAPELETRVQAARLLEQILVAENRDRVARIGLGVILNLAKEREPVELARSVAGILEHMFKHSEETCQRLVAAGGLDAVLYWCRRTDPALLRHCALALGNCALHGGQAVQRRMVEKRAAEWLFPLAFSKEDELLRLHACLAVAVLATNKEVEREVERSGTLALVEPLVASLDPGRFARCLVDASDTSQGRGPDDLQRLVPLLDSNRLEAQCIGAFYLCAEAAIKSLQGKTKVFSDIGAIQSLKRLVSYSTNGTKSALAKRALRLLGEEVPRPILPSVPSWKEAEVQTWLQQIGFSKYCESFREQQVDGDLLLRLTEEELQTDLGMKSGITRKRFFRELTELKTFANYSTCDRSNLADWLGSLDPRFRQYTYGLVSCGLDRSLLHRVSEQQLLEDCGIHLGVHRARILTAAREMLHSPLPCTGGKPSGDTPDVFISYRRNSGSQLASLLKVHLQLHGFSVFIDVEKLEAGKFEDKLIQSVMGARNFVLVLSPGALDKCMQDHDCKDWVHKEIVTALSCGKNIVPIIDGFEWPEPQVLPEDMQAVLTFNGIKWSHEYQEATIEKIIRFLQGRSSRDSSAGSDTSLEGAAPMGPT
# Chain of Mitogen-activated protein kinase 7 (Homo sapiens) (Q13164 whole entry, looked up, the tested form may be a part): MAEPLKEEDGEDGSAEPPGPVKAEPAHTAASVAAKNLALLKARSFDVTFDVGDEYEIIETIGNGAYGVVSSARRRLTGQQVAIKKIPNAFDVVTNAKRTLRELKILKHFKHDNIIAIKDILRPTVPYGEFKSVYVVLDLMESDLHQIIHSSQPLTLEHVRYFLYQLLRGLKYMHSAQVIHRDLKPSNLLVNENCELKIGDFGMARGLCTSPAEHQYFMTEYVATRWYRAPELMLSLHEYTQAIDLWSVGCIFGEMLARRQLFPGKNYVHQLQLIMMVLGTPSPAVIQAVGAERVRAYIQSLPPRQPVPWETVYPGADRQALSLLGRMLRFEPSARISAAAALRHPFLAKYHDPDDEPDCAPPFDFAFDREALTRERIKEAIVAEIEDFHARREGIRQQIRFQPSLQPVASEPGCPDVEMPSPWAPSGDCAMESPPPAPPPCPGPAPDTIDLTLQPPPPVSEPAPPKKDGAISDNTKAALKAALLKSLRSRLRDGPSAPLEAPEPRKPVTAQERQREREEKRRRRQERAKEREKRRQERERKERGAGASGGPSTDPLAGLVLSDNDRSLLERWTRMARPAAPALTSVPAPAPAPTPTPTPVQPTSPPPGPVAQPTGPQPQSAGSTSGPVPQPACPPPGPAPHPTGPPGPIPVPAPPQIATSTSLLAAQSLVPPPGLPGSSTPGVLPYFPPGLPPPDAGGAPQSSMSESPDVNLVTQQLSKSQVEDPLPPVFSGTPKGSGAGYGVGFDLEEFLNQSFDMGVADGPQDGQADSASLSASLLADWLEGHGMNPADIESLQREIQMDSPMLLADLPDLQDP
# Chain of Calcium-activated potassium channel subunit alpha-1 (Homo sapiens) + Leucine-rich repeat-containing protein 26 (Homo sapiens) (Q2I0M4 whole entry, looked up, one chain of several): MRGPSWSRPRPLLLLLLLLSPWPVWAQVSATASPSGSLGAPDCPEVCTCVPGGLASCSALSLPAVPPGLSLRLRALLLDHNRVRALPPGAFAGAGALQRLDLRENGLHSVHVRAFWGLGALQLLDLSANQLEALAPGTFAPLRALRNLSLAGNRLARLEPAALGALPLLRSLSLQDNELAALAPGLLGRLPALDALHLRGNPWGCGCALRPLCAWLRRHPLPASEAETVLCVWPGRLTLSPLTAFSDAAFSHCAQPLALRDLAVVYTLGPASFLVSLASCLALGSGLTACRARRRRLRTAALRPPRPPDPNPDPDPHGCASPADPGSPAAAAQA
compound,measurement,setting,value
CN(C)c1ccc(O)c2c1C[C@H]1C[C@H]3[C@H](N(C)C)C(=O)C(C(N)=O)=C(O)[C@@]3(O)C(=O)C1=C2O,inhibition,[1],-8.64% (inactive)
same,inhibition,[2],0.29% (inactive)
same,fluorescence ratio,[3],0.89 (inactive)
same,nuclear beta-catenin stimulation,[4]; at 10 µM,3.7% (inactive)
same,nuclear beta-catenin stimulation,"[4]; stimulation, at 2 µM",6.6%
same,insulin secretion stimulation,[5],1.5% (inactive)
same,viability decrease,[6],-31.1% (inactive)
same,tube area decrease,[7],6.7% (inactive)
same,GLP1 secretion stimulation,[8],-1.4% (inactive)
same,inhibition of viability,[9],17.9% (inactive)
same,viability decrease (inhibition),[10],65.6% (active)
same,viability decrease (inhibition),[11],74.4% (active)
same,inhibition,[12],-17.9% (inactive)
same,red/green cell ratio (normalised),"[13]; actives lie on both sides, counts scaled to control wells, 1 = unselective",1.2 (inactive)
same,normalised cell number,[13]; measured here: epithelial PC-3E GFP cell survival,0.99
same,normalised cell number,[13]; measured here: mesenchymal TEM4-18 mCherry cell survival,1.19
same,fold change,[14]; [19],1.15 (inactive) and 0.819 (inactive) and 0.689 (active)
same,fold change,[14]; [20],0.974 and 2.86 and 1.89
same,cell count,[14]; [21],2650 and 5110 and 3260
same,cell count,[14]; [22],2300 and 6240 and 4740
same,z-score,[15]; [23],-2.76 (inactive) and 0.283 (inactive)
same,z-score,[15]; [24],-3.81 and -1.93
same,remaining NAD,[16],10 nM (inactive)
same,luciferase signal,[17],52 AU (inactive)
same,log fold change Tl+ flux,F380Y,-0.0263 (inactive)
same,log fold change Tl+ flux,F380Y/beta2Delta,0.045 (inactive)
same,log fold change Tl+ flux,[18],0.0283 (inactive)
OCCN1C[C@H](O)[C@@H](O)[C@H](O)[C@H]1CO,inhibition,[1],-1.98% (inactive)
same,inhibition,[2],-4.72% (inactive)
same,fluorescence ratio,[3],0.93 (inactive)
same,nuclear beta-catenin stimulation,[4]; at 10 µM,-2.3% (inactive)
same,nuclear beta-catenin stimulation,"[4]; stimulation, at 2 µM",-1%
same,insulin secretion stimulation,[5],5.4% (inactive)
same,viability decrease,[6],-1.6% (inactive)
same,tube area decrease,[7],0.1% (inactive)
same,GLP1 secretion stimulation,[8],-1.4% (inactive)
same,inhibition of viability,[9],0.6% (inactive)
same,viability decrease (inhibition),[10],-1.7% (inactive)
same,viability decrease (inhibition),[11],0.1% (inactive)
same,inhibition,[12],6.33% (inactive)
same,z-score,[15]; [23],0.074 (inactive)
same,z-score,[15]; [24],0.78
same,remaining NAD,[16],10 nM (inactive)
same,luciferase signal,[17],80 AU (inactive)
same,log fold change Tl+ flux,F380Y,-0.0502 (inactive)
same,log fold change Tl+ flux,F380Y/beta2Delta,-0.0041 (inactive)
same,log fold change Tl+ flux,[18],-0.0394 (inactive)
CN(C)CC/C=C1\c2ccccc2COc2ccccc21,inhibition,[1],-1.36% (inactive)
same,inhibition,[2],4.1% (inactive)
same,fluorescence ratio,[3],0.9 (inactive)
same,nuclear beta-catenin stimulation,[4]; at 10 µM,-0.4% (inactive)
same,nuclear beta-catenin stimulation,"[4]; stimulation, at 2 µM",0.3%
same,insulin secretion stimulation,[5],-0.9% (inactive)
same,viability decrease,[6],-44.3% (inactive)
same,tube area decrease,[7],-0.9% (inactive)
same,GLP1 secretion stimulation,[8],5.2% (inactive)
same,inhibition of viability,[9],12% (inactive)
same,viability decrease (inhibition),[10],54.8% (active)
same,viability decrease (inhibition),[11],-3.7% (inactive)
same,inhibition,[12],2.99% (inactive)
same,fold change,[14]; [19],0.953 (inactive) and 0.908 (inactive) and 0.946 (inactive)
same,fold change,[14]; [20],1.39 and 2.7 and 1.08
same,cell count,[14]; [21],9160 and 8980 and 8750
same,cell count,[14]; [22],9610 and 9880 and 9250
same,z-score,[15]; [23],0.295 (inactive)
same,z-score,[15]; [24],0.581
same,remaining NAD,[16],10 nM (inactive)
same,luciferase signal,[17],96 AU (inactive)
same,log fold change Tl+ flux,F380Y,0.0501 (inactive)
same,log fold change Tl+ flux,F380Y/beta2Delta,0.0812 (active)
same,log fold change Tl+ flux,[18],0.0287 (inactive)

# Source: PubChem BioAssay
